# Reference: PubChem BioAssay (NCI)
# Compounds without any hit were thinned out: in the full panel of roughly 79,000, 15% have a hit. A number with no mark means an inactive call. Calls of active or inactive are those of the source. No stated cut-off is given here; in the data, active means growth inhibition above about 70%; inactive means the rest.
# Assay: NCI Yeast Anticancer Drug Screen. Data for the mlh1 strain (AID 171);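 further: 0% = growth of vehicle-treated control cultures of the same strain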
# Settings: S. cerevisiae mlh1 strain growth inhibition, stronger effect = higher value
# Procedure: Growth inhibition of yeast strains with defined genetic alterations is measured as a screen for potential anti-cancer activity. Selected strains with alterations in DNA damage repair or cell cycle control were exposed to compounds and growth inhibition was measured relative to vehicle treated controls. The strain used in this assay is mlh1
SMILES,growth inhibition (at 1.2 µM) [%],growth inhibition (at 3.7 µM) [%],growth inhibition (at 11.0 µM),growth inhibition (at 33.0 µM),growth inhibition (at 100.0 µM)
Oc1c2c(c(O)c3ccccc13)C1(N=N2)c2ccccc2Oc2ccccc21,13,43,98% (active),97% (active),94% (active)
Oc1ccc(N=Nc2ccc(Cl)cc2)cc1,4,2,77% (active),99% (active),99% (active)
O=[N+]([O-])c1cn[n+]([O-])c2ccccc12,10,6,39%,95% (active),99% (active)
CC(C)OP(=O)(OC(C)C)C(=NCCO)NNc1ccc([N+](=O)[O-])cc1,-18,-22,3%,46%,87% (active)
CN(C)CC(CN(C)C)C(=O)/C=C/c1ccc(Cl)cc1Cl,-3,-5,10%,99% (active),98% (active)
CC1=NN(C(=O)CC(=O)NC(=O)/C=C\c2ccccc2)C(=O)C1N=Nc1ccc([N+](=O)[O-])cc1 (stereo not given),0,10,37%,68%,69%
c1cc(-c2sc(-c3ccncc3)c(-c3ccncc3)c2-c2ccncc2)ccn1,7,4,7%,16%,92% (active)
C/C(=N\Sc1ccccc1)c1ccccc1O,2,3,-2%,13%,79% (active)
